Test [1] in a line: yeast TOR pathway RPL19A-GFP modulators, primary screen, cell-based, S. cerevisiae, multiplex flow cytometry (AID 1862; in the data active means percent of DMSO control GFP below about 86%;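 further: lower values mimic rapamycin by blocking the RPL19A rise seen in DMSO cells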). Conditions: S. cerevisiae RPL19A-GFP strain, flow cytometry fluorescence, 3 h; at 10 µM; stronger effect = lower value. (In flow cytometry, cells or beads pass a laser one at a time.)
A short description of test [2]: modulators of MEP2-GFP levels in yeast, primary screen, S. cerevisiae, multiplex flow cytometry (AID 1867;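 active means GFP response, as percent of the DMSO control, above the screen-wide mean plus 3 SD, about 139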;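 further: median GFP channel fluorescence of barcode-gated MEP2-GFP cells measured by flow cytometry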). The settings on record: S. cerevisiae MEP2-GFP strain, 3 h, at 10 µM, stronger effect = higher value, 100% means same as DMSO wells.
A short description of test [3]: modulators of CIT2-GFP expression in yeast, primary screen, S. cerevisiae, GFP fusion, multiplex flow cytometry (AID 1870).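 Further: barcoded CIT2-GFP strain pooled with four other GFP strains with rapamycin as positive control; median GFP fluorescence per well over plate mean of DMSO wells so 100% = DMSO.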 The settings on record: 3 h, at 10 µM, stronger effect = higher value.
Test [4] in a line: modulators of LAP4-GFP expression in yeast, primary screen, S. cerevisiae, multiplex flow cytometry (AID 1873;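 active means GFP signal, as percent of the solvent control, above the screen mean plus 3 SD, about 149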). Conditions: 3 h, at 10 µM, stronger effect = higher value.
A short description of test [5]: modulators of AGP1-GFP expression in yeast TOR pathway, primary screen, cell-based, multiplex flow cytometry, S. cerevisiae (AID 1887;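 active means GFP signal above the screen-wide mean plus 3 SD, that is over about 124.5% of the solvent control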;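 further: AGP1-GFP fusion strain of S. cerevisiae within a five-strain barcoded multiplex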). Conditions: 3 h, at 10 µM, stronger effect = higher value.
Test [6] is described as follows: inhibitors of CD8+ T cell-vesicle binding, pilot screen, LFA-1/ICAM-1 modulator project, MLPCN validation set, flow cytometry (AID 2523;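 active means response below a set limit, under 55% cells CD8-positive and vesicle-bound, and CD8 cells' 90th-percentile brightness under 279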;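 on vesicle binding response: mean PE anti-B7-1 fluorescence of CD8+ cells relative to row control; 100% = QL9-loaded vesicles with DMSO vehicle in the same plate row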). Conditions: 2C mouse CD8+ T cells, at 7 µM, stronger effect = lower value; double positive events: measured here: CD8+/vesicle+ event percentage.
Test [7] addresses Integrin beta-1 (Homo sapiens) + Integrin alpha-4 (Homo sapiens) (UniProt P13612+P05556). Put plainly: inhibition of HUTS-21 binding to VLA-4, pilot screen, VLA-4 allosteric modulator project, U937 cells, HUTS-21 mAb, flow cytometry, validation set (AID 2674;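 active means inhibition above 50%, about 3 SD of the validation set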;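 further: antibody binding induced by the VLA-4 ligand LDV present at three times its Kd; 0% = LDV ligand with antibody and no compound and 100% = antibody without LDV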). The settings on record: HUTS-21 LIBS mAb binding, at 6.7 µM, stronger effect = higher value, binding induced by LDV ligand.
Test [8] in a line: superoxide lowering in aged yeast cells, pilot screen, validation compound set (AID 2706;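 active means superoxide response below 65% of plate, a cut near 3 SD across the whole screen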;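 further: yeast exposed to compound for one week at 30 degrees C before staining; 100% = mean of all compound wells on the same plate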). Conditions: S. cerevisiae aging, superoxide DHE fluorescence; at 10 µM, stronger effect = lower value.
Test [9] has as its target Beta-adrenergic receptor kinase 1 (Homo sapiens) (UniProt P25098). Kind of test: GRK2 binders displacing RNA aptamer, biochemical, validation, human GRK2, bead flow cytometry (AID 488806;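 active means aptamer binding inhibition above 30%, about 3 SD of noise from non-fluorescent compounds; inactive means inhibition at or below 30%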). The settings on record: bead-bound GRK2, FAM-aptamer displacement, at 10 µM, stronger effect = higher value.
In test [10] the target is AP-2 complex subunit beta (Homo sapiens) (UniProt P63010). Put plainly: inhibitors of arrestin peptide binding to AP2, pilot screen, biochemical, validation set, GST-AP2 beads, flow cytometry (AID 504541;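 active means inhibition above 54%, about 3 SD of non-fluorescent compounds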;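 further: AP2 carries R879A mutation and is captured from E. coli lysate; bead-bound FITC arrestin peptide fluorescence measuring arrestin peptide binding to AP2; 0% = DMSO wells and 100% = excess unlabeled arrestin peptide control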). The settings on record: FITC arrestin peptide, at 10 µM, stronger effect = higher value, AP2 beta2 appendage fragment, R879A mutant.
Test [11] in a line: yeast V-ATPase proton transport modulators, S. cerevisiae, pHLuorin, HTS validation (AID 504600; in the data active means response above about 15%;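 further: plate controls were DMSO for no effect and reference compound for full effect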). The settings on record: S. cerevisiae pHLuorin cytosolic pH, at 10 µM, stronger effect = higher value.
Test [12] concerns anti-desmoglein-3 scFv antibody binding to human DSG3. Put plainly: inhibitors of anti-DSG3 scFv binding to DSG3, pilot screen, biochemical, validation compound set, bead-based, flow cytometry (AID 588368;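 active means binding below the plate cutoff, the plate median minus 3 SD, with a reading above zero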;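 further: signal is the median channel fluorescence of bead-bound GFP antibody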). The settings on record: Protein G beads, DSG3-Fc, scFv-GFP binding, at 10 µM, stronger effect = lower value.
Test [13] is described as follows: inhibitors of fungal efflux pumps CDR1, CDR2, MDR1, pilot screen, validation compound set, multiplex, phenotypic (AID 588506;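 active means efflux inhibition above 0.42, the validation set average plus 4 SD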;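 further: Nile Red retained in cells so higher fluorescence means more efflux inhibition; 0 = negative control wells and 1 = enniatin B 25 µM full block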). Conditions: S. cerevisiae pump-expressing triplex, Nile Red efflux flow cytometry; at 10 µM; stronger effect = higher value; the pumps come from Candida albicans.
The target of test [14] is ATP-binding cassette sub-family B member 6 (Homo sapiens) (UniProt Q9NP58). Kind of test: ABCB6 transporter inhibitors, pilot screen, K562-ABCB6 cells, flow cytometry, validation set (AID 588550;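 active means inhibition above the screen-wide mean plus 3 SD, about 51%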;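 further: 0% = DMSO wells and 100% = benzethonium chloride 70 µM positive control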). Conditions: K562-ABCB6 porphyrin accumulation, 1 h, at 10 µM, stronger effect = higher value.
Test [15] is described as follows: promoters of myeloid differentiation in arrested cells, primary screen, cell-based, GFP/MAC1 double positive, flow cytometry, validation set (AID 588685;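 active means differentiation response of at least 50%, scaled between solvent and reference control, from cells with both markers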;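 further: compound exposure lasts four days before antibody staining and flow analysis; 0% = DMSO wells and 100% = 5 µM fulvestrant positive control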). The settings on record: ER-HoxA9 marrow cells, stronger effect = higher value, normalized: vehicle 0, fulvestrant 100.

Results filed as inconclusive are left out. Activity calls are given as the source filed them.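 How the source made its calls, unless noted: active means percent response above a set limit, the screen-wide mean plus 3 SD (cut at about 130% in these data); inactive means the rest.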

As a reminder, the inhibition is the drop in the measured response relative to a control, in per cent.

Sequence of Integrin beta-1 (Homo sapiens) + Integrin alpha-4 (Homo sapiens) (P05556 whole entry, looked up): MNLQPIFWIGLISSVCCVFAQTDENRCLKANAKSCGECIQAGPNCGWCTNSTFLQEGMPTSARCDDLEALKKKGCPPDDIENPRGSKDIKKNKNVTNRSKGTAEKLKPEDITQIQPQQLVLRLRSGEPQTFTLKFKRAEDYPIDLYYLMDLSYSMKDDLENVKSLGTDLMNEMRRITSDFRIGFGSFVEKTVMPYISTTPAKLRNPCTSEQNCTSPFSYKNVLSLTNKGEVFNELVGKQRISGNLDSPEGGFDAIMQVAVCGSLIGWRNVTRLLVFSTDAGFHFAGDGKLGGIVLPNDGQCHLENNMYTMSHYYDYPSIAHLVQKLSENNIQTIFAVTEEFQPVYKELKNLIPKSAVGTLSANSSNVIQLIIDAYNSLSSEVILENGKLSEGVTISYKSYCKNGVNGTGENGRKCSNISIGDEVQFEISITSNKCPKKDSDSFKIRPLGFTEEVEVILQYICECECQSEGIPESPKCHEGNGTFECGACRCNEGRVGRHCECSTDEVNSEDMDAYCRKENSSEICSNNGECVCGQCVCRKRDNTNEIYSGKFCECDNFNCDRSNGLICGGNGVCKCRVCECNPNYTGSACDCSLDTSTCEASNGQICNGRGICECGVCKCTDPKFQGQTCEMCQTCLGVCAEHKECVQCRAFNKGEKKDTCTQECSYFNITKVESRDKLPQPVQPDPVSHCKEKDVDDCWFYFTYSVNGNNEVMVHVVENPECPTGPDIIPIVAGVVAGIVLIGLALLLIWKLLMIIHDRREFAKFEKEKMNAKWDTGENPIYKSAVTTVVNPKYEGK
Sequence of Integrin beta-1 (Homo sapiens) + Integrin alpha-4 (Homo sapiens) (P13612 whole entry, looked up): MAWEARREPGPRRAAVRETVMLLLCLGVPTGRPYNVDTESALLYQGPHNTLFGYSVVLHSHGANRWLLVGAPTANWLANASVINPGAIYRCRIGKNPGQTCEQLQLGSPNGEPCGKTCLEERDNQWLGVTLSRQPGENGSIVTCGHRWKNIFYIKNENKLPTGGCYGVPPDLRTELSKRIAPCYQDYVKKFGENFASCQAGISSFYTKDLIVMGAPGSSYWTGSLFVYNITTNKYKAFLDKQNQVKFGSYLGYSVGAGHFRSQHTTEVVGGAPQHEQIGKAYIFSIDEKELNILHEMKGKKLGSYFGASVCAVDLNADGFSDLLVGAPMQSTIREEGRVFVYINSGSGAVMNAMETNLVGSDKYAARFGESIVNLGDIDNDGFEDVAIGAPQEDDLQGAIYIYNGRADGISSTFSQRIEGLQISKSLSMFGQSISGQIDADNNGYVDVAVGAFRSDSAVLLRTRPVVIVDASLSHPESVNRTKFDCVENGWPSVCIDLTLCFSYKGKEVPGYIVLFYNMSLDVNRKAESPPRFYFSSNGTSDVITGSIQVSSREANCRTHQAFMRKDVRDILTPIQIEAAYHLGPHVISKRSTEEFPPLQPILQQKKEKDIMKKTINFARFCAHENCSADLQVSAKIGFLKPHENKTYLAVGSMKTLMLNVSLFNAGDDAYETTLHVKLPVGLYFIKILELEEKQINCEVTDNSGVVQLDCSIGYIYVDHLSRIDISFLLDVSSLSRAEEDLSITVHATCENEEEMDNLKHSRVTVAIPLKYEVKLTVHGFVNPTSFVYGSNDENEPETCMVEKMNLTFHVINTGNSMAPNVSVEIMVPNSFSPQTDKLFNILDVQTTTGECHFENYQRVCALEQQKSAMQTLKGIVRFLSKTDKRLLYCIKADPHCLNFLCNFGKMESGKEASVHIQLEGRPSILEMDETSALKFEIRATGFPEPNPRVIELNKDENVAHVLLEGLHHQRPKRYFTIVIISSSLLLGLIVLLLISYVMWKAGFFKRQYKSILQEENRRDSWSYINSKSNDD
Sequence of AP-2 complex subunit beta (Homo sapiens) (P63010 whole entry, looked up, the tested form may be a part, one chain of several): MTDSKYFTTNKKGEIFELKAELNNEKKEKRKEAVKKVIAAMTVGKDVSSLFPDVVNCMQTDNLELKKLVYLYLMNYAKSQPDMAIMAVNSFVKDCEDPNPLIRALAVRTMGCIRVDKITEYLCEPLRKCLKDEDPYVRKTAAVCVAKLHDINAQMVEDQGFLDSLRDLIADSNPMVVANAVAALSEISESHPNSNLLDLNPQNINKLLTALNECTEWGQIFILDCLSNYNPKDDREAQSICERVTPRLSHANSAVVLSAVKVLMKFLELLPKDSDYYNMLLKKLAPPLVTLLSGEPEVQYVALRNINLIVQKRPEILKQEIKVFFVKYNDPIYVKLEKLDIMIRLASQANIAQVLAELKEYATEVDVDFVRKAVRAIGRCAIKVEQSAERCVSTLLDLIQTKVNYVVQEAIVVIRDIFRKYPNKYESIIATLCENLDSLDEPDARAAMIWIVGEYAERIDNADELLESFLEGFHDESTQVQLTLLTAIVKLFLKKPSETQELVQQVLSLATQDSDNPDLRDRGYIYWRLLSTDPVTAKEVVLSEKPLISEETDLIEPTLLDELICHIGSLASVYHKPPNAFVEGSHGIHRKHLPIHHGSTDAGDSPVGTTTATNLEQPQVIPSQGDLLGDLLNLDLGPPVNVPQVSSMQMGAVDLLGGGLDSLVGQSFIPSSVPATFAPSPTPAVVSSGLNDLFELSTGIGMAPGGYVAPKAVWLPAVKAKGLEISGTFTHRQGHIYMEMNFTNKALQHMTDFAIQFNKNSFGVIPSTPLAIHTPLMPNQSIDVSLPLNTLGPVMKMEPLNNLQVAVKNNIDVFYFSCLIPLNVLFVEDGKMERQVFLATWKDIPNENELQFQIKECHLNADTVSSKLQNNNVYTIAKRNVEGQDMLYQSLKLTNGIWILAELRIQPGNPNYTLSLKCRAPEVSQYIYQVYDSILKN
Sequence of Beta-adrenergic receptor kinase 1 (Homo sapiens) (P25098 whole entry, looked up): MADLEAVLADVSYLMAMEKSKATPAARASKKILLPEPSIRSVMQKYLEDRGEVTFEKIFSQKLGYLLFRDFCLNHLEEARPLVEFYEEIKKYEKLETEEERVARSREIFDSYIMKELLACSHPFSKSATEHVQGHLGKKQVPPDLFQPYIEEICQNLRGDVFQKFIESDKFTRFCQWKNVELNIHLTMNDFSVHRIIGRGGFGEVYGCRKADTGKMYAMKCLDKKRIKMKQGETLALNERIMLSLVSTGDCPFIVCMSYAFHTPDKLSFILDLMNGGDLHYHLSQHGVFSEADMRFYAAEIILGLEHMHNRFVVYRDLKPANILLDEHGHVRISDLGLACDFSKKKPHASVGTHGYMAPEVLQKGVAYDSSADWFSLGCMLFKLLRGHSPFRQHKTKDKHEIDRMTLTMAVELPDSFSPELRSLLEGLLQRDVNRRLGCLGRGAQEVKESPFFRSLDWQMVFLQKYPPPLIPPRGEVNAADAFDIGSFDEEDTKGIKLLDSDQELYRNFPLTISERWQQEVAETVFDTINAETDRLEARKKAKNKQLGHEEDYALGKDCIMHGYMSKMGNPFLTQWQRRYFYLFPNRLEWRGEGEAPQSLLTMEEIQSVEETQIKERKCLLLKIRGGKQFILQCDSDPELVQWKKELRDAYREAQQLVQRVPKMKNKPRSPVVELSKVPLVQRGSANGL
Sequence of ATP-binding cassette sub-family B member 6 (Homo sapiens) (Q9NP58 whole entry, looked up): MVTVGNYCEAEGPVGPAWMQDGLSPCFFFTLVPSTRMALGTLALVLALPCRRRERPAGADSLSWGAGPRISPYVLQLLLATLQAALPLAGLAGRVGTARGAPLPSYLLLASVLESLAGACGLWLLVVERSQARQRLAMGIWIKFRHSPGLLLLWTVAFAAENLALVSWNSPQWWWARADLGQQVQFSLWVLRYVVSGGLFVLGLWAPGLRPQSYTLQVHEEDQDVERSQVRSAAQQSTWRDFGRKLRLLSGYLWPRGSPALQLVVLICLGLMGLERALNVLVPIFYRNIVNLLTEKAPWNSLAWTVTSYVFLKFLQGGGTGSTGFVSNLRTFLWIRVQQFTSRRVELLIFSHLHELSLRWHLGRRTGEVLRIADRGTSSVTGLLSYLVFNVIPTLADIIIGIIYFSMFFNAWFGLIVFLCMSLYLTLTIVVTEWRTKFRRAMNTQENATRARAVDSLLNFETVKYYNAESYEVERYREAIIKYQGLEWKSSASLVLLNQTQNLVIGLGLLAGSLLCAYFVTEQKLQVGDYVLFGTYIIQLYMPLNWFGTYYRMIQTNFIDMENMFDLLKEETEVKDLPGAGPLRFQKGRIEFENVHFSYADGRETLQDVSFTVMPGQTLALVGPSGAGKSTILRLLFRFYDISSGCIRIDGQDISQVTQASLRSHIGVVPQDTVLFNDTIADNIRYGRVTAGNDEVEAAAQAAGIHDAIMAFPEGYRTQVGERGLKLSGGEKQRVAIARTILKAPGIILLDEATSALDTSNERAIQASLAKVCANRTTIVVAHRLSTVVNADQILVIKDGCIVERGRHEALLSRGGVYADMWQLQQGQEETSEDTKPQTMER

In the case of `CCOC(=O)C(=O)Nc1ccc(Oc2ccccc2)cc1`, the percent of DMSO control GFP in test [1] was 96.8% (inactive). Besides, the results for the GFP response vs DMSO in [2] and in test [4] were 105% (inactive) and 106% (inactive), respectively. The percent response of DMSO control in test [3] is 101% (inactive). For the same compound, the GFP response, % of DMSO in [5] is 97.8% (inactive). Also, the double positive events in test [6] is 61.7%. Besides, the vesicle binding response in test [6] is 101% (inactive). Moreover, the inhibition was 18.4% (inactive) in test [7], 9.79% (inactive) in test [10] and 4% (inactive) in test [14]. For the same compound, the superoxide response (% of plate) in [8] was 101% (inactive). Moreover, the aptamer binding inhibition in [9] was 3% (inactive). For the same compound, in test [11], the response is 1.03% (inactive). The binding (% of control) in [12] was 105% (inactive). In test [13], the efflux inhibition (fraction of control) is -0.05 (inactive). In addition, in test [15], the differentiation response is -26% (inactive).
`COc1cccc(OCc2cc(C3Nc4ccccc4C(=O)N3Cc3ccco3)ccc2OC)c1` (stereo not given): the percent of DMSO control GFP in test [1] was 106% (inactive). Besides, the GFP response vs DMSO is 99.9% (inactive) in [2] and 92.3% (inactive) in [4]. Further, the percent response of DMSO control in test [3] was 104% (inactive). Besides, the GFP response, % of DMSO in [5] was 88.9% (inactive). This compound yielded a double positive events in [6] of 53.2%. Also, the vesicle binding response in test [6] is 127% (inactive). Further, the inhibition in test [7] was 3.49% (inactive); in [10], -4.8% (inactive); in test [14], 3% (inactive). For the same compound, the superoxide response (% of plate) in test [8] was 99.1% (inactive). The aptamer binding inhibition in test [9] was 4% (inactive). Moreover, in test [11], the response was 0% (inactive). In addition, the binding (% of control) in test [12] was 96.5% (inactive). Besides, the efflux inhibition (fraction of control) in [13] was 0.03 (inactive). Further, the differentiation response in test [15] is -9.89% (inactive).
With `O=C(O)CCSc1nc2ccccc2s1`, the percent of DMSO control GFP in test [1] is 104% (inactive). In addition, the values for the GFP response vs DMSO in test [2] and in test [4] were 99.9% (inactive) and 106% (inactive), respectively. Moreover, the percent response of DMSO control in test [3] was 102% (inactive). Besides, the GFP response, % of DMSO in test [5] was 95.8% (inactive). The double positive events in [6] was determined as 49.5%. In addition, the vesicle binding response in test [6] was 183% (inactive). Further, the results for the inhibition in test [7], in [10] and in [14] were -9.57% (inactive), -3.62% (inactive) and 8% (inactive), respectively. Moreover, in test [8], the superoxide response (% of plate) is 115% (inactive). Also, in test [9], the aptamer binding inhibition is 7% (inactive). In test [11], the response was -1.68% (inactive). For the same compound, the binding (% of control) in [12] was 101% (inactive). For the same compound, the efflux inhibition (fraction of control) in test [13] was 0.44 (active). Moreover, the differentiation response in [15] was 17.6% (inactive).
For the compound `CC(C)NNC(=O)c1ccncc1`, in test [1], the percent of DMSO control GFP is 100% (inactive). Moreover, the GFP response vs DMSO was 101% (inactive) in test [2] and 114% (inactive) in test [4]. For the same compound, the percent response of DMSO control in test [3] is 107% (inactive). Besides, the GFP response, % of DMSO in test [5] was 111% (inactive). Further, in [6], the double positive events was 55.2%. Further, the vesicle binding response in [6] is 178% (inactive). The inhibition was -7.7% (inactive) in test [7], -13.9% (inactive) in [10] and 3% (inactive) in [14]. Moreover, the superoxide response (% of plate) in [8] was 101% (inactive). For the same compound, the aptamer binding inhibition in test [9] was 2% (inactive). The response in [11] is -0.37% (inactive). Further, in test [12], the binding (% of control) was 98.7% (inactive). In addition, in [13], the efflux inhibition (fraction of control) was 0.22 (inactive). The differentiation response in [15] was -26% (inactive).
`CCOC(=O)C1=C(N)Oc2c(oc(CO)cc2=O)C1c1ccc(F)c(F)c1` (stereo not given): in test [1], the percent of DMSO control GFP was 99.1% (inactive). The GFP response vs DMSO in test [2] is 101% (inactive); in test [4] it was 94.3% (inactive). Also, the percent response of DMSO control in test [3] was 99.8% (inactive). Also, the GFP response, % of DMSO in test [5] is 97.3% (inactive). In test [6], this compound registered a double positive events of 56.7%. The vesicle binding response in test [6] is 213% (inactive). The inhibition in [7] is 9.09% (inactive); in test [10], 42.8% (inactive); in test [14], 2% (inactive). In test [8], the superoxide response (% of plate) was 98% (inactive). Besides, the aptamer binding inhibition in test [9] was 1% (inactive). Besides, the response in test [11] was -11.2% (inactive). Besides, the binding (% of control) in test [12] was 104% (inactive). In addition, the efflux inhibition (fraction of control) in [13] was 0.03 (inactive). For the same compound, the differentiation response in test [15] was -18% (inactive).

(Values after PubChem BioAssay.)
